# Measurements from PubChem BioAssay.
# For some of these results: Results with a measured potency or affinity are listed apart. The list shows a part of the results. The source made the active and inactive calls.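 Rule for the calls, unless noted: active = dose curve with midpoint inside tested range, moderate steepness, plateau gap beyond fit error, low compound glow and bead-link interference; inactive = the rest.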
# Columns and labels:
# [1] = biological target: Cell division control protein 42 homolog (Homo sapiens) (UniProt P60953); assay: inhibition of fluorescent GTP binding to constitutively active Cdc42 – biochemical, multiplex bead flow cytometry, Bodipy-FL-GTP, dose response (AID 1333;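 active = fitted half-maximal concentration within the tested dose range, moderate curve steepness, a statistically real signal drop, and little compound fluorescence or tag-binding interference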)
# Sequence of Cell division control protein 42 homolog (Homo sapiens) (P60953 whole entry, looked up): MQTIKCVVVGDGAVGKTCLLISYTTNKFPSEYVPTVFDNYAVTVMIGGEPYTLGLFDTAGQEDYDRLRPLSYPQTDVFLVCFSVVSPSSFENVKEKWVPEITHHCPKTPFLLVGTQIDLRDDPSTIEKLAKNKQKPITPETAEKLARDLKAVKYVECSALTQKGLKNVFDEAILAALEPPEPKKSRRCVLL
# [2] = biological target: Cell division control protein 42 homolog (Homo sapiens) (UniProt P60953); assay: inhibition of fluorescent GTP binding to wildtype Cdc42 – biochemical, multiplex bead flow cytometry, Bodipy-FL-GTP, dose response (AID 1334;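 active = fitted half-maximal concentration within the tested range, moderate curve steepness, significant signal drop, and little compound fluorescence or bead-linkage interference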); settings: bead-based flow cytometry, Bodipy-FL-GTP binding to GST-Cdc42; at 100 µM (top of the series)
# [3] = test system: Ras-related protein Rab-7a (dog), GTP binding; assay: blockers of fluorescent GTP binding to Rab7 – biochemical, wildtype, multiplex bead flow cytometry, dose response (AID 1336; call rule not given here)
# [4] = biological target: Ras-related C3 botulinum toxin substrate 1 (Homo sapiens) (UniProt P63000); assay: inhibition of wildtype Rac1 nucleotide loading – biochemical, multiplex bead flow cytometry, dose response (AID 1340); settings: GST-Rac1 beads, Bodipy-FL-GTP binding; at 100 µM (top of the series)
# [5] = biological target: GTPase HRas (Homo sapiens) (UniProt P01112); assay: blockade of GTP loading onto mutant Ras – biochemical, activated mutant, multiplex bead flow cytometry, dose response (AID 1341;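 active = dose-response curve with midpoint inside the tested range, moderate steepness, significant amplitude and little compound fluorescence or bead-attachment interference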;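 note: GST-tagged constitutively activated Ras mutant immobilized on beads and multiplexed with other GTPases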)
# [6] = interference with biotin-avidin bead interaction – biochemical, flow cytometry, bead-based, counter-screen for RGS protein interaction modulators (AID 1783;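 active = inhibition above 50%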;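 note: median green fluorescence of gated singlet beads compared with DMSO control wells; 0% = DMSO wells and 100% = complete loss of bead fluorescence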); settings: streptavidin beads, fluorescein-biotin binding, at 10 µM, stronger effect = higher value
# [7] = biological target: Guanine nucleotide-binding protein G(o) subunit alpha (Homo sapiens) (UniProt P09471); assay: retest of RGS8-Galphao interaction hits – biochemical, multiplexed bead flow cytometry, single concentration, confirmation (AID 1836; in the data active = binding response below about 72% or above about 130%; inactive = in between;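 note: Galphao activated as GDP AlF4 complex before binding bead RGS8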); settings: bead-based flow cytometry RGS8-Galphao binding, fluorescence; at 10 µM; actives lie on both sides
# Sequence of Guanine nucleotide-binding protein G(o) subunit alpha (Homo sapiens) (P09471 whole entry, looked up): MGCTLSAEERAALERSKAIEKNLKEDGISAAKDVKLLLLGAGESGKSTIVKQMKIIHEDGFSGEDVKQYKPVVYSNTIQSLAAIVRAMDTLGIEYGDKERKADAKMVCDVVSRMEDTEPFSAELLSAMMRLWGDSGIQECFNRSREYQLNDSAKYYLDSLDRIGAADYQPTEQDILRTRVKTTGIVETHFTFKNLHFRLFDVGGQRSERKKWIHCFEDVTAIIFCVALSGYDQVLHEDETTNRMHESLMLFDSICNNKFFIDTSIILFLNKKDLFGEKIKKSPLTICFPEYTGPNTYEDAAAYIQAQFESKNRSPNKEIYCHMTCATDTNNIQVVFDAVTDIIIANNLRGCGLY
# [8] = biological target: Guanine nucleotide-binding protein G(o) subunit alpha (Homo sapiens) (UniProt P09471); assay: retest of RGS7-Galphao interaction hits – biochemical, multiplexed bead flow cytometry, single concentration, confirmation (AID 1837; in the data active = response below about 75% or above about 130%; inactive = in between;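 note: fluorescent Galphao activated with GDP and aluminum fluoride binding bead-coupled RGS7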); settings: bead-based flow cytometry RGS7-Galphao binding; at 10 µM; actives lie on both sides
# [9] = biological target: Regulator of G-protein signaling 16 (Homo sapiens) + Guanine nucleotide-binding protein G(o) subunit alpha (Homo sapiens) (UniProt O15492+P09471); assay: RGS16 and Galphao interaction regulators – biochemical, single concentration, multiplexed bead flow cytometry, confirmation (AID 1838; in the data active = response below about 74% or above about 130%; inactive = in between;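 note: Galphao activated as the GDP aluminium fluoride complex binding bead-coupled RGS16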); settings: bead-based flow cytometry, at 10 µM, actives lie on both sides
# Sequence of Regulator of G-protein signaling 16 (Homo sapiens) + Guanine nucleotide-binding protein G(o) subunit alpha (Homo sapiens) (O15492 whole entry, looked up): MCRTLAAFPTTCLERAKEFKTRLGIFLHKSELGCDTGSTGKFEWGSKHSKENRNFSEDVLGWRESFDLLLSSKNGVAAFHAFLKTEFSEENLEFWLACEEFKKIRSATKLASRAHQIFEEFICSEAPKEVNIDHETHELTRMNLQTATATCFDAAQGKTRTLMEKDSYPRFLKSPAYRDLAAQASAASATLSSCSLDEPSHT
# Sequence of Regulator of G-protein signaling 16 (Homo sapiens) + Guanine nucleotide-binding protein G(o) subunit alpha (Homo sapiens) (P09471 whole entry, looked up): as the sequence (P09471 whole entry, looked up) above
# [10] = biological target: Guanine nucleotide-binding protein G(o) subunit alpha (Homo sapiens) (UniProt P09471); assay: RGS4 and Galphao interaction regulators – biochemical, single concentration, multiplexed bead flow cytometry, confirmation (AID 1840; in the data active = binding response below about 74% or above about 130%; inactive = in between); settings: at 10 µM, actives lie on both sides
# [11] = biological target: Guanine nucleotide-binding protein G(o) subunit alpha (Homo sapiens) + Regulator of G-protein signaling 19 (Homo sapiens) (UniProt P09471+P49795); assay: RGS19 interaction with Gαo, hit retest – biochemical, single point, multiplexed bead flow cytometry, confirmation (AID 1841; in the data active = response below about 50% or above about 160%; inactive = in between;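 note: 100% = no compound control and 0% = blank background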); settings: bead-based flow cytometry RGS19-Galphao binding; at 10 µM; actives lie on both sides
# Sequence of Guanine nucleotide-binding protein G(o) subunit alpha (Homo sapiens) + Regulator of G-protein signaling 19 (Homo sapiens) (P09471 whole entry, looked up): as above
# Sequence of Guanine nucleotide-binding protein G(o) subunit alpha (Homo sapiens) + Regulator of G-protein signaling 19 (Homo sapiens) (P49795 whole entry, looked up): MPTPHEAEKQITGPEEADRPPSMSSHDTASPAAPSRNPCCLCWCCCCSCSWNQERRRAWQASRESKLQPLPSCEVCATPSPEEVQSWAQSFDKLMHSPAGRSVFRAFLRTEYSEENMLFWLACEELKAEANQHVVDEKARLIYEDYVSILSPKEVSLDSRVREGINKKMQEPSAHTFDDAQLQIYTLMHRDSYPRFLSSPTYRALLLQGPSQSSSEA
# [12] = hit retest on RPL19A-GFP reporter strain – cell-based, S. cerevisiae, flow cytometry, cherry picks, mother/daughter gates, confirmation (AID 2270;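 active = GFP response below 50% of the DMSO control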); settings: 3 h, at 10 µM, stronger effect = lower value, 100 = same GFP as DMSO wells
# [13] = yeast TOR pathway reporter LAP4-GFP change – cell-based, cherry picks, flow cytometry, mother/daughter gates, confirmation (AID 2271;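 active = GFP response above 150% of the DMSO control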;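 note: ratio of sample to DMSO plate mean so 100% equals DMSO level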); settings: S. cerevisiae LAP4-GFP strain, 3 h, at 10 µM, stronger effect = higher value
# [14] = TOR pathway reporter MEP2-GFP, retest of hits – S. cerevisiae, flow cytometry GFP, cherry picks, confirmation (AID 2272;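 active = GFP response above 150% of the DMSO control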;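 note: ratio of well signal to plate DMSO mean so 100% equals DMSO level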); settings: S. cerevisiae MEP2-GFP strain, 3 h, at 10 µM, stronger effect = higher value
# [15] = yeast AGP1-GFP fluorescence change, single-dose – cell-based, flow cytometry, S. cerevisiae, cherry picks, confirmation (AID 2273;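 active = GFP response above 150% of the DMSO level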;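 note: median GFP channel fluorescence over the whole cell population gate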); settings: S. cerevisiae AGP1-GFP strain, 3 h, at 10 µM
# [16] = TOR pathway CIT2 reporter hit retest – S. cerevisiae, GFP fusion, cherry picks, mother/daughter gates, confirmation (AID 2274;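 active = GFP response above 150% of the DMSO level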); settings: S. cerevisiae CIT2-GFP strain, flow cytometry, 3 h, at 10 µM, stronger effect = higher value
# [17] = measured here: daughter cell gate
# [18] = measured here: mother cell gate
# [19] = measured here: daughter cell gate response
# [20] = measured here: mother cell gate response
smiles,measurement,setting,value
Cc1cc(OCCCn2cc(C(=O)O)c3ccccc32)ccc1Cl,outcome,[1],inactive
same,"fluorescence, percent of control (lower = inhibition)",[2],58.1%
same,outcome,[3],inactive
same,"GTP binding signal, raw median fluorescence (lower = inhibition) (MCF (arbitrary fluorescence units))",[4],28.5
same,outcome,[5],inactive
Nc1ccc(C(=O)N/N=C2/CN3CCC2CC3)cc1,inhibition,[6],-1.4% (inactive)
same,binding response (% of control),[7],102% (inactive)
same,response (percent of control binding),[8],98.3% (inactive)
same,response (% of control binding),[9],99.4% (inactive)
same,binding response (% of control),[10],100% (inactive)
same,response (percent of control binding),[11],92.4% (inactive)
CCn1nc(/C=C/c2ccccc2)nc2c(=O)n(C)c(=O)nc1-2,outcome,[3],inactive
same,"GTP binding signal, raw median fluorescence (lower = inhibition) (MCF (arbitrary fluorescence units))",[4],195
same,outcome,[5],inactive
C[C@H](O)[C@H]1CC[C@H]2[C@@H]3CCC4=CC(=O)CC[C@]4(C)[C@H]3CC[C@]12C,GFP response vs DMSO,[12],97.8% (inactive)
same,GFP response vs DMSO,[12]; [17],93%
same,GFP response vs DMSO,[12]; [18],99.6%
same,GFP response relative to DMSO,[13],117% (inactive)
same,GFP response relative to DMSO,[13]; [19],117%
same,GFP response relative to DMSO,[13]; [20],120%
same,GFP response vs DMSO,[14],95.7% (inactive)
same,"GFP response, % of DMSO",[15],93.7% (inactive)
same,"GFP response, % of DMSO",[16],96.5% (inactive)
same,"GFP response, % of DMSO",[16]; [17],89.9%
same,"GFP response, % of DMSO",[16]; [18],98.7%
CCOc1ccc(C2SCC(=O)Nc3c2c(C)nn3C2CCOC(C)(C)C2)cc1 (centres undefined),outcome,[1],inactive
same,"fluorescence, percent of control (lower = inhibition)",[2],96.5%
same,outcome,[3],inactive
same,"GTP binding signal, raw median fluorescence (lower = inhibition) (MCF (arbitrary fluorescence units))",[4],195
same,outcome,[5],inactive
O=C(O)c1cn(Cc2ccc(Br)cc2)c2ccccc12,outcome,[1],inactive
same,"fluorescence, percent of control (lower = inhibition)",[2],91.7%
same,outcome,[3],inactive
same,"GTP binding signal, raw median fluorescence (lower = inhibition) (MCF (arbitrary fluorescence units))",[4],74
same,outcome,[5],inactive
Cc1nc2c(=O)n(C)c(=O)nc-2n(C)n1,outcome,[3],inactive
same,"GTP binding signal, raw median fluorescence (lower = inhibition) (MCF (arbitrary fluorescence units))",[4],251
same,outcome,[5],inactive
O=C(O)c1cn(Cc2ccccc2Cl)c2ccccc12,outcome,[1],inactive
same,"fluorescence, percent of control (lower = inhibition)",[2],64.9%
same,outcome,[3],inactive
same,"GTP binding signal, raw median fluorescence (lower = inhibition) (MCF (arbitrary fluorescence units))",[4],34.1
same,outcome,[5],inactive
COCCCn1c(N)c(C(=O)Nc2sc3c(c2C(=O)OC)CCCC3)c2nc3ccccc3nc21,outcome,[1],inactive
same,"fluorescence, percent of control (lower = inhibition)",[2],85.2%
same,outcome,[3],inactive
same,"GTP binding signal, raw median fluorescence (lower = inhibition) (MCF (arbitrary fluorescence units))",[4],139
same,outcome,[5],inactive
O=C(O)c1cn(Cc2ccccc2F)c2ccccc12,outcome,[1],inactive
same,"fluorescence, percent of control (lower = inhibition)",[2],93%
same,outcome,[3],inactive
same,"GTP binding signal, raw median fluorescence (lower = inhibition) (MCF (arbitrary fluorescence units))",[4],68.4
same,outcome,[5],inactive
O=C(O)c1cn(Cc2ccc(F)cc2)c2ccccc12,outcome,[1],inactive
same,"fluorescence, percent of control (lower = inhibition)",[2],106%
same,outcome,[3],inactive
same,"GTP binding signal, raw median fluorescence (lower = inhibition) (MCF (arbitrary fluorescence units))",[4],91.8
same,outcome,[5],inactive
O=C1CN=C(c2ccccc2)c2cc(Br)ccc2N1Cc1cc(=O)n2ccccc2n1,outcome,[1],inactive
same,"fluorescence, percent of control (lower = inhibition)",[2],47.5%
same,"GTP binding signal, raw median fluorescence (lower = inhibition) (MCF (arbitrary fluorescence units))",[4],216
same,outcome,[5],inactive
Cc1ccc(C)c(OCCn2cc(C(=O)O)c3ccccc32)c1,outcome,[1],inactive
CCOC(=O)c1c(NC(=O)c2c(N)n(CCCOC)c3nc4ccccc4nc23)sc2c1CCCC2,outcome,[1],inactive
same,"fluorescence, percent of control (lower = inhibition)",[2],77.3%
same,outcome,[3],inactive
same,"GTP binding signal, raw median fluorescence (lower = inhibition) (MCF (arbitrary fluorescence units))",[4],151
same,outcome,[5],inactive
Cc1ccccc1OCCCn1cc(C(=O)O)c2ccccc21,outcome,[1],inactive
same,"fluorescence, percent of control (lower = inhibition)",[2],68.3%
same,outcome,[3],inactive
same,"GTP binding signal, raw median fluorescence (lower = inhibition) (MCF (arbitrary fluorescence units))",[4],37.8
same,outcome,[5],inactive
Cc1ccc(-n2c(O)c(/C=N/c3ncc(Br)cc3Br)c(=O)[nH]c2=O)cc1,outcome,[1],inactive
same,"fluorescence, percent of control (lower = inhibition)",[2],49.1%
same,outcome,[3],inactive
same,"GTP binding signal, raw median fluorescence (lower = inhibition) (MCF (arbitrary fluorescence units))",[4],59.9
same,outcome,[5],inactive
O=C(O)c1cn(Cc2ccc(Cl)cc2)c2ccccc12,outcome,[1],inactive
same,"fluorescence, percent of control (lower = inhibition)",[2],76.5%
same,outcome,[3],inactive
same,"GTP binding signal, raw median fluorescence (lower = inhibition) (MCF (arbitrary fluorescence units))",[4],77.6
same,outcome,[5],inactive
C[C@]12CCC(=O)C=C1CC[C@@H]1[C@@H]2CC[C@]2(C)C(=O)CC[C@@H]12,GFP response vs DMSO,[12],96.8% (inactive)
same,GFP response vs DMSO,[12]; [17],95.1%
same,GFP response vs DMSO,[12]; [18],97.7%
same,GFP response relative to DMSO,[13],102% (inactive)
same,GFP response relative to DMSO,[13]; [19],102%
same,GFP response relative to DMSO,[13]; [20],101%
same,GFP response vs DMSO,[14],94.1% (inactive)
same,"GFP response, % of DMSO",[15],91.2% (inactive)
same,"GFP response, % of DMSO",[16],98.3% (inactive)
same,"GFP response, % of DMSO",[16]; [17],97.2%
same,"GFP response, % of DMSO",[16]; [18],99.7%
